We go through 93 compounds from PubChem BioAssay AID687028 (Broad Institute, 2013).

SMILES strings stand for the structures. Hit rate of the full screen: of about 1,400 compounds, about 55 (4%) were called active. How the calls were made is not given here. A selection follows. Measured potencies and affinities stand elsewhere.

The nature of this assay: viability loss in A549 cells – cell-based, plate reader, cherry-pick samples, cytotoxicity control, dose response (AID 687028).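 Further: cells incubated with compound for three days before reading.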 The following applies: series mostly up to 19.5 µM.
On to `C[C@@H]1CCCCO[C@H](CN(C)Cc2ccc(C(F)(F)F)cc2)[C@H](C)CN([C@@H](C)CO)C(=O)c2cc(NC(=O)c3ccccc3)ccc2O1`, for which the call was inactive.

With `C[C@@H]1CCCCO[C@@H](CN(C)C(=O)Nc2ccc(C(F)(F)F)cc2)[C@H](C)CN([C@H](C)CO)C(=O)c2cc(NC(=O)Cc3ccccc3)ccc2O1`, the result was inactive.

As for `C[C@H](CO)N1C[C@H](C)[C@H](CN(C)C(=O)Nc2ccc(F)cc2)OCCCC[C@H](C)Oc2ccc(NC(=O)c3ccccc3)cc2C1=O`, the compound was classed as inactive.

Regarding `C[C@@H]1CN([C@H](C)CO)C(=O)c2cc(NC(=O)Nc3ccc(C(F)(F)F)cc3)ccc2O[C@@H](C)CCCCO[C@@H]1CN(C)C(=O)Cc1ccccc1`, the compound was classed as inactive.

As to `Cc1nc2ccccc2n1C(c1cccnc1)c1nc2ccccc2[nH]1` (stereo not drawn), the compound was classed as inactive.

As to `O=C1c2ccccc2C(=O)N1CC(=O)N1c2ccccc2Sc2ccc(C(F)(F)F)cc21`, the outcome was inactive.

Turning to `COc1ccccc1NCC(=O)N/N=C(\C)c1ccc(Br)s1`, the call was inactive.

On to `O=C(NCCCCNC(=O)c1cccnc1Cl)c1cccnc1Cl`, for which the result was inactive.

For the compound `Oc1ccc(Cl)cc1CNCc1ccc(F)cc1`, the outcome was inactive.

Consider `Cc1ccc(CNCc2cc(Cl)ccc2O)cc1`, for which the compound was called inactive.

Take `O=C(NC1CC1)c1cccc(NC(=O)c2cc(S(=O)(=O)N3CCOCC3)ccc2Cl)c1`: the compound was called inactive.

Regarding `O=C(C[C@@H]1CC[C@H]2[C@@H](COC[C@H](O)CN2C(=O)c2ccccc2F)O1)NCc1ccccc1`, the result was inactive.

With `COc1cccc(C(=O)N2CCOCC2)c1`, the result was inactive.

Turning to `CCC(=O)Nc1nnc(/C=C/c2ccc(OC)cc2)s1`, the outcome was inactive.

Take `C[C@@H]1CCCCO[C@H](CN(C)C(=O)NC2CCCCC2)[C@@H](C)CN([C@H](C)CO)C(=O)c2cc(NC(=O)CCCCCC(=O)Nc3ccccc3N)ccc2O1`: the compound was called inactive.

For the compound `Clc1cc(Br)ccc1OCCOCCN1CCCC1`, the compound was classed as inactive.

Consider `Clc1cc(Br)ccc1OCCCn1ccnc1`, for which the outcome was inactive.

As to `COc1ccc(C(=O)NCCNc2nc3c(C)cccc3cc2C#N)cc1OC`, the compound was classed as inactive.

Turning to `Cn1c(N)c(C(=O)N2CCN(c3ccccc3)CC2)c(=O)n(C)c1=O`, the compound was classed as inactive.

With `CN1c2ccc(Br)cc2[C@H]2[C@H](CCN2C(=O)C2CCC2)[C@H]1CO`, the result was inactive.

Turning to `CN1c2ccc(Br)cc2[C@@H]2[C@@H](CCN2C(=O)C2CCCC2)[C@H]1CO`, the call was inactive.

For the compound `COc1cccc(C2(c3cccc(OC)c3)CC2C(=O)Nc2ccc(F)cc2)c1` (stereo not drawn), the call was inactive.

Turning to `CN1C(C)(C)c2ccccc2OS1(=O)=O`, the result was inactive.

For the compound `COc1ccc(S(=O)(=O)N2CCC(C(=O)NCCC(=O)NCc3ccccn3)CC2)cc1`, the call was inactive.

As to `O=C(CN1CCN(S(=O)(=O)c2ccccc2F)CC1)NC1CCCC1`, the compound was called inactive.

For the compound `O=C(NCc1ccccc1)[C@H]1CCCN1C(=O)[C@H]1CCCN1C(=O)c1ccc(Cl)cc1`, the compound was classed as inactive.

With `COc1ccc(C2=Nn3c(nnc3-c3ccccc3Cl)SC2)cc1OCC1CC1`, the result was inactive.

Consider `Cc1ccc(S(=O)(=O)Cc2ccccc2Cl)cc1`, for which the compound was classed as inactive.

In the case of `CC(NC(=O)CN1CCN(c2cccc(Cl)c2)CC1)c1ccccc1` (stereo not drawn), the outcome was inactive.

With `CC(C)(C)c1ccc(C(=O)OCC(=O)Nc2sc3c(c2C#N)CCC3)cc1`, the compound was classed as inactive.

Consider `COc1ccc(C(CNC(=O)c2cccc3cccnc23)N(C)C)cc1` (stereo not drawn), for which the compound was classed as inactive.

As to `COc1ccc(-c2nc(NCCCN(C)C)c3ccccc3n2)cc1`, the outcome was inactive.

On to `COC(=O)[C@@H]1[C@H](CCc2ccccc2)NC(=O)N(Cc2ccccc2)[C@@H]1C`, for which the call was inactive.

As to `COc1ccc(C2=Nc3ccccc3N(C(=O)c3ccncc3)C2C(=O)NC(C)C)cc1` (stereo not drawn), the result was inactive.

Consider `COc1ccc(OC)c(NC(=O)NNS(=O)(=O)c2ccc(C)cc2C)c1`, for which the compound was called inactive.

`Cc1ccc(C)c(NC(=O)CN2C(=O)C3CC=CCC3C2=O)c1` (stereo not drawn): the result was inactive.

For the compound `CC1(C(=O)Nc2cccc(OC(F)(F)F)c2)Cc2c(-c3cccc(C(N)=O)c3)ccnc2O1` (stereo not drawn), the call was inactive.

With `CC1(C(=O)NCc2cccc(C(F)(F)F)c2)CCN1Cc1cc2ccccc2o1` (stereo not drawn), the call was inactive.

`C[C@H](CO)N1C[C@H](C)[C@@H](CN(C)S(=O)(=O)c2cn(C)cn2)Oc2ccc(NC(=O)Nc3cccc4ccccc34)cc2CC1=O`: the compound was classed as inactive.

Regarding `O=C(N[C@@H]1c2ccccc2CC[C@@H]1OCc1ccccc1)c1ccc(C(F)(F)F)cc1`, the compound was classed as inactive.

For `CCCn1c(NCc2ccc(N(C)C)cc2)nc2ccccc21`, the result was inactive.

As for `COc1ccc(CNC(=O)COC(=O)CN2C(=O)NC3(CCCC3)C2=O)cc1`, the call was inactive.

As to `CCC(c1nnnn1-c1c(C)cccc1C)N1CCN(C/C=C/c2ccccc2)CC1` (stereo not drawn), the compound was classed as inactive.

Take `O=C1CCCC(c2ccccc2)N1` (stereo not drawn): the result was inactive.

Regarding `Cc1ccc(NC(=O)CN2CCC(NC(=O)c3cccc(F)c3)CC2)cc1C`, the result was inactive.

In the case of `COc1cc(C(=S)N2CCCCC2)ccc1OCC(=O)Nc1ccc(F)cc1`, the result was inactive.

`COc1ccc(CCN2C(=O)CSCC2(C)C(=O)Nc2ccc3c(c2)OCCO3)cc1OC` (stereo not drawn): the outcome was inactive.

As for `COc1cccc(N2CC(C(=O)Nc3ccc(F)cc3)CC2=O)c1` (stereo not drawn), the compound was called inactive.

On to `CCN1CCN(C(=O)C2CC(=O)N(c3ccc(Cl)cc3)C2)CC1` (stereo not drawn), for which the compound was called inactive.

On to `CCOc1ccc(/C=N/n2nnnc2N)cc1OCC`, for which the result was inactive.

For `CC(C)(C)N(Cc1ccccc1)C(=O)COC(=O)C1CCN(c2ccc(C(F)(F)F)cn2)CC1`, the call was inactive.

`CN1CCN(C(=O)c2cc3sc4ccccc4c3s2)CC1`: the result was inactive.

For `Cc1cc2oc3ccc(NCCCN4CCOCC4)cc3c(=O)c2cc1C`, the compound was classed as inactive.

`Cc1ccc(S(=O)(=O)N(C)C)cc1NC(=O)COC(=O)C1CCCC1`: the outcome was inactive.

Turning to `COC(=O)CN(c1cc(Cl)ccc1OC)S(=O)(=O)c1ccc(OC)c(OC)c1`, the compound was classed as inactive.

In the case of `O=C(NC1CCCC1)c1nc(-c2c(F)cccc2F)oc1-c1ccccc1`, the result was inactive.

Consider `Cc1cccc(C)c1OCC(O)Cn1ccnc1C` (stereo not drawn), for which the result was inactive.

Regarding `Cc1cccc(C(=O)OCC(=O)NCc2ccc(Cl)cc2)c1`, the compound was classed as inactive.

As to `CN1CCC(=O)N([C@H](COc2ccccc2)Cc2ccccc2)CC1`, the call was inactive.

For the compound `O=C(Cc1cn(Cc2ccccc2)c2ccccc12)Nc1ccc(Oc2cccnc2)cc1`, the outcome was inactive.

Turning to `O=C(Oc1ccccc1)c1ccccc1C(=O)Oc1ccccc1`, the result was inactive.

For the compound `COc1ccc(NC(=O)c2cc3ccccc3cc2O)cc1`, the result was inactive.

Consider `Cc1ccccc1-c1ccc(C2[C@@H]3CN(C(=O)Cc4ccncc4)C[C@H]2N3)cc1` (stereo partly drawn), for which the compound was classed as inactive.

Turning to `COCCNC(=O)C1(C)CCCN(C(=O)c2ccccc2)C1` (stereo not drawn), the compound was classed as inactive.

`COc1ccc(S(=O)(=O)N2CCC(C(=O)N[C@H](C(=O)NCc3ccccc3)C(C)C)CC2)cc1`: the result was inactive.

Take `CC(C)c1ccc(NC(=O)[C@H](NC(=O)[C@@H]2Cc3ccccc3CN2)c2ccccc2)cc1`: the outcome was inactive.

On to `COc1ccc2c(C)c(CCC(=O)NC3CC3)c(=O)oc2c1C`, for which the compound was called inactive.

As to `C[C@@H]1CN([C@H](C)CO)C(=O)Cc2cc(NC(=O)C3CC3)ccc2O[C@H]1CN(C)C(=O)Nc1ccccc1`, the compound was classed as inactive.

Turning to `CCc1nnc(N2C(=O)c3ccccc3C2(O)c2ccccc2)s1` (stereo not drawn), the call was inactive.

Consider `O=C(O)CCCCCCCCc1cn(CCc2c[nH]c3ccccc23)nn1`, for which the outcome was inactive.

For `CCN1C(=NCCc2c[nH]c3ccccc23)N[C@@H](c2ccccc2)[C@H](C(=O)OC)[C@H]1C`, the compound was classed as inactive.

Take `CCOc1ccc2[nH]c3ncccc3c(=O)c2c1`: the outcome was inactive.

Regarding `C[C@@H]1CCCCO[C@@H](CN(C)C(=O)C2CCCCC2)[C@H](C)CN([C@H](C)CO)C(=O)c2cc(NC(=O)c3ccncc3)ccc2O1`, the compound was called inactive.

With `C[C@@H]1CCCCO[C@@H](CN(C)S(=O)(=O)c2ccc(F)cc2)[C@@H](C)CN([C@@H](C)CO)C(=O)c2cc(NC(=O)c3ccccc3)ccc2O1`, the outcome was inactive.

Turning to `O=C1Nc2ccccc2C(=O)N(C2CCCC2)C1C(=O)NC1CC1` (stereo not drawn), the call was inactive.

Take `CC(C)(C)NC(=O)c1cccc(NC(=O)c2ccc3c(c2)C(=O)N(C(C)(C)C)C3=O)c1`: the compound was classed as inactive.

For the compound `COc1cc(OC)cc(C(=O)Nc2ccc3nc4n(c(=O)c3c2)CCCC4)c1`, the compound was called inactive.

As for `O=C(c1ccccc1Cc1ccccc1)N1CCN(S(=O)(=O)c2ccccc2)CC1`, the outcome was inactive.

As to `Cc1cc2oc(=O)cc(Cn3ccnc3)c2cc1Cl`, the call was inactive.

Consider `COc1ccc2c3c([nH]c2c1)[C@H](CO)N(C(=O)Nc1cccc(F)c1)CC31CN(S(=O)(=O)c2ccccc2)C1`, for which the result was inactive.

Turning to `COc1ccc2c3c([nH]c2c1)[C@H](CO)N(C(C)=O)CC31CN(C(=O)c2cccc(F)c2)C1`, the compound was called inactive.

Regarding `O=S(=O)(c1cccs1)N1CCN(c2ccnc3cc(Cl)ccc23)CC1`, the compound was called inactive.

Take `CN(C[C@H](Cc1ccccc1)N(C[C@@H](CC1CCCCC1)N(CCc1ccccc1)N=O)N=O)N=O`: the call was inactive.

As for `O=C(C1CCCCC1)N1C[C@H](O)[C@@H](n2cc(C3CC3)nn2)C[C@@H]1c1ccccc1`, the call was inactive.

Consider `CCCCCC(=O)N1C[C@@H](O)[C@H](n2cc(COC(=O)c3ccccc3)nn2)C[C@@H]1c1ccc(C)cc1`, for which the compound was classed as inactive.

On to `Cc1noc(C)c1NC(=O)Nc1ccc2c(c1)C(=O)N([C@@H](C)CO)C[C@@H](C)[C@@H](CN(C)C)OCCCC[C@@H](C)O2`, for which the compound was called inactive.

Turning to `CCOC(=O)N1CCC(NCCNC(=O)c2ccc(F)c(F)c2)CC1`, the call was inactive.

In the case of `C[C@H](NC(=O)C1CCN(S(=O)(=O)c2ccccc2)CC1)C(=O)NCc1cccnc1`, the compound was classed as inactive.

Regarding `COc1ccc(CN2CCC(C(=O)NC(c3ccc4c(c3)OCO4)c3ccccn3)CC2)cc1` (stereo not drawn), the compound was called inactive.

For the compound `COc1ccc(C2NC(=O)NC(C)=C2C(=O)Nc2cccc(C)c2C)cc1` (stereo not drawn), the outcome was inactive.

With `CCN(C[C@H]1N[C@@](C)(C(=O)OC)[C@H]2C(=O)N(C)C(=O)[C@@H]12)S(=O)(=O)c1ccc(-c2ccccc2)cc1`, the compound was classed as inactive.

For the compound `CC(C)CCNC(=O)C1CC(c2ccccc2C(F)(F)F)=NO1` (stereo not drawn), the call was inactive.

For the compound `Cc1cccc(N(CC(=O)NC2CC2)S(=O)(=O)c2ccc(Cl)cc2)c1`, the outcome was inactive.
